The record followed here is PubChem BioAssay (NCI).

This is part of a sample that, as a whole, favours compounds with a hit. Of some 83,000 tested, about 20% had one in any assay.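 Plates (96-well) were seeded with cells, treated with compound at one concentration, and incubated for 48 hours before percent growth was determined.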 Activity calls are given as the source filed them. The calls were made as follows: active = growth percent below 10; inactive = the rest.

This assay relates to HL-60(TB) leukemia. In words: NCI-60 one-dose screen, 48 h (100 = growth as untreated, 0 = no growth, -100 = all killed). Conditions: 10 µM unless noted.
`COc1cc(C2C=C(c3cccc(NC(C)=O)c3)Nc3ncnn32)cc(OC)c1OC` (configuration not stated): the growth is -35.2% (active). Next, `O=C1/C(=C/c2ccc(-c3cccc(C(F)(F)F)c3)o2)SC(=S)N1CCc1ccc(O)cc1`: 35.7% (inactive). Turning to `Cn1c(=O)c2nc3c(=O)n(C)c(=O)n(C)c3nc2n(C)c1=O`, the growth was 85.1% (inactive). Take `CCN(CC)CC(O)CNc1ccc(NCC2CO2)c2c1C(=O)c1ccccc1C2=O` (configuration not stated): the growth is -25.2% (active).

On to `COc1ccc(C(=O)/C=C/c2cccnc2Nc2cc(OC)c(OC)c(OC)c2)cc1`, for which the growth was -23.2% (active). Next, `COc1cc(/C(=C2/O[C@@H]([C@H]3COC(C)(C)O3)[C@H]3OC(C)(C)O[C@@H]23)c2ccc3ccccc3c2)cc(OC)c1OC`: 59.2% (inactive); `CCC(c1ccc(OC)cc1)C(CC)c1ccc(OCC[N+](C)(C)C)cc1` (configuration not stated): -17.4% (active). For `COc1ccc2c(c1)Oc1nc(N)c(C#N)c(N)c1C2Sc1ccc(O)cc1` (configuration not stated), the growth is 9.8% (active). For the compound `O=C(Nc1ccc(Oc2ccc(F)cc2)c(Cl)c1)c1cccnn1`, the growth is 56.3% (inactive). For `COc1cccc(Nc2ncnn3ccc(CN4CC[C@@H](N)[C@H](O)C4)c23)c1`, the growth is 73.8% (inactive).

For `CCOC(=O)c1nn(-c2ccc(S(N)(=O)=O)cc2)c2nc(C)cc(=O)n12`, the growth is 101% (inactive). In the case of `CCN1CCN(c2nc(C)cc(NCc3cc(Nc4ccnc5cc(Cl)ccc45)ccc3F)n2)CC1` it was -7.3% (active). Next, `O=C(CCN1CCCC1)Nc1ccc2c(NCCCc3ccccc3)c3ccccc3nc2c1`: -55.6% (active). In the case of `COc1ccc(CCN2CC=Cn3c2nc2ccccc2c3=O)cc1` it was -8.02% (active); in that of `COc1ccc(C2CC(=O)Nc3c2c(C)nn3-c2nc3ccccc3[nH]2)cc1OC` (configuration not stated), 31.9% (inactive).

For the compound `COc1cc(CC(=O)c2ccc(O)c(OC)c2)ccc1O`, the growth is 87% (inactive).

In the case of `Cc1cc2nc(CC(=O)c3ccncc3)c(=O)[nH]c2cc1C`, the growth was 89.8% (inactive).

With `Cc1ccc(-c2nc(N3CCCNCC3)c3oc(-c4ccc(C)cc4)nc3n2)cc1`, the growth is -69.3% (active).

`Nc1ncnc2c1c(-c1ccc(Oc3ccccc3)cc1)nn2C[C@@H]1SSC[C@@H]1O`: the growth was -0.213% (active). Next, `COc1cc(-c2cc(C(=O)N3CCN(C(=O)c4ccccc4NCc4ccco4)CC3)nc3cc(-c4ccccc4)nn23)cc(OC)c1OC`: 11.6% (inactive); `O=C(/C=C/c1cccc([N+](=O)[O-])c1)c1ccc(O)c(CN2CCN(c3cc4c(cc3F)c(=O)c(C(=O)O)cn4C3CC3)CC2)c1`: 8.41% (active).

On to `Cc1ccccc1NC(=O)N/C(N)=N/c1nc(-c2cccc([N+](=O)[O-])c2)cs1`, for which the growth was 6.06% (active).

For `C=C(C)[C@@H]1CC[C@]2(C(=O)N3CCN(C)CC3)CC[C@]3(C)[C@H](CC[C@@H]4[C@@]5(C)C/C(=C/c6ccncc6)[C@H](O)C(C)(C)[C@@H]5CC[C@]43C)[C@@H]12`, the growth is -25.2% [100 µM] (active). With `C[C@]12CC[C@@H]3c4ccc(O)c(N)c4CC[C@H]3[C@@H]1CC[C@@H]2O`, the growth was 85.3% (inactive). For the compound `COc1ccc(-n2cc(COc3ccc4c5ccnc(C)c5n(CC(C)C)c4c3)nn2)cc1`, the growth is -10.6% (active).

Turning to `O=C(CCc1nnco1)c1nc2ccc([N+](=O)[O-])cc2[nH]1`, the growth is 120% (inactive).

In the case of `O=S(=O)(NCCNc1nccc(-c2c(-c3cccc(O)c3)nc3occn23)n1)c1ccc(Cl)cc1`, the growth is 76.4% (inactive). In the case of `Clc1ncn[nH]1` it was 103% (inactive). Next, `COc1cc(-c2nc(-c3nnc(-c4ccccc4Cl)o3)c3ccccn23)cc(OC)c1OC`: 67.1% (inactive). For `CN(Cc1ccccc1)Cc1ccc([N+](=O)[O-])cc1I`, the growth was 85% (inactive). Next, `CCOC(=O)c1c(C)nc2ccccc2c1/C=C/c1ccc(F)cc1`: 85.7% (inactive); `O=C(OCCCCOC(=O)n1cnc2ccccc21)n1cnc2ccccc21`: 104% (inactive); `CCN(CC)CCCC(Nc1c2ccc(Cl)cc2nc2ccc(OC)cc12)c1ccc(Cl)cc1` (configuration not stated): -16.2% (active). Next, `O=c1c2cnn(-c3ccccc3)c2n2c(CN3CCOCC3)nnc2n1-c1ccccc1`: 102% (inactive); `CCOC(=O)C#Cc1c(C(=O)OCC)nnn1Cc1ccc([N+](=O)[O-])cc1`: 55.4% (inactive); `COc1ccc(N2CCN(S(=O)(=O)c3oc(-c4ccccc4)nc3C#N)CC2)cc1`: 50.5% (inactive). Next, `CC(C)C[C@H](C(=O)O)N(C)C(=O)[C@@H]1CCCN1C(=O)[C@H](C)OC(=O)[C@H](CCC(N)=O)NC(=O)[C@@H]1CCC(=O)N1`: 85.8% (inactive).
